Test [1] addresses T1, Casein kinase II (Homo sapiens) (UniProt P67870+P68400+P19784). Conditions: at 1 µM.
Test [2] has as its target T1, Casein kinase II (Homo sapiens). The conditions noted are these: at 10 µM.
Test [3] addresses Dual specificity protein kinase CLK3 (Homo sapiens) (UniProt P49761). Conditions: at 1 µM.
For test [4] the target is unchanged. The conditions noted are these: at 10 µM.
In test [5] the target is Tyrosine-protein kinase CSK (Homo sapiens) (UniProt P41240). The conditions noted are these: at 1 µM.
Test [6] shares this target. The conditions noted are these: at 10 µM.
Test [7] deals with Calcium/calmodulin-dependent protein kinase type 1 (Homo sapiens) (UniProt Q14012). Conditions: at 1 µM.
The target is the same in test [8]. The conditions noted are these: at 10 µM.
In test [9] the target is Calcium/calmodulin-dependent protein kinase type II subunit beta (Homo sapiens) (UniProt Q13554). Conditions: at 1 µM.
The target is the same in test [10]. Conditions: at 10 µM.
Test [11] addresses Calcium/calmodulin-dependent protein kinase type II subunit gamma (Homo sapiens) (UniProt Q13555). Conditions: at 1 µM.
The target is the same in test [12]. The conditions noted are these: at 10 µM.
The target in test [13] is Casein kinase II subunit alpha' (Homo sapiens) (UniProt P19784). Conditions: at 1 µM.
For test [14] the target is unchanged. The conditions noted are these: at 10 µM.
Test [15] deals with Dual specificity protein kinase CLK2 (Homo sapiens) (UniProt P49760). The conditions noted are these: at 1 µM.
Test [16] shares this target. The conditions noted are these: at 10 µM.
The target of test [17] is Calcium/calmodulin-dependent protein kinase type II subunit delta (Homo sapiens) (UniProt Q13557). The conditions noted are these: at 1 µM.
For test [18] the target is unchanged. The conditions noted are these: at 10 µM.
For test [19], the target named is T2, Calcium/calmodulin-dependent protein kinase type IV (Homo sapiens) (UniProt Q16566).
T2 sequence (whole entry): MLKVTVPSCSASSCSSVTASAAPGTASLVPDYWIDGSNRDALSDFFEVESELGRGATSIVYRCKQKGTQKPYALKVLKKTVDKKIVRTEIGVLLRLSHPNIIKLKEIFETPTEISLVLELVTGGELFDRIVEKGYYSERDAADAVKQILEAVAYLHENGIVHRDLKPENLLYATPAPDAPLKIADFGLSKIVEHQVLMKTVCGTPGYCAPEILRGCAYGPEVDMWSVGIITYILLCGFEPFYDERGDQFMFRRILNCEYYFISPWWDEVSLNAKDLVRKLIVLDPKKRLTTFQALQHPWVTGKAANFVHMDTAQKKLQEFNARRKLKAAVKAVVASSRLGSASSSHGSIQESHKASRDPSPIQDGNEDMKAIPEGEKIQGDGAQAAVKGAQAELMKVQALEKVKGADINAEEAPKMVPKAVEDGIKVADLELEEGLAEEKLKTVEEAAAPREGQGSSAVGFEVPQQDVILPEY
The conditions noted are these: at 1 µM.

Test [20] has as its target T2, Calcium/calmodulin-dependent protein kinase type IV (Homo sapiens). The conditions noted are these: at 10 µM.

Consider ten compounds from ChEMBL document CHEMBL2218924, “A broad activity screen in support of a chemogenomic map for kinase signalling research and drug discovery” (Biochem J, 2013).

Sequence of Calcium/calmodulin-dependent protein kinase type II subunit delta (Homo sapiens) (Q13557 whole entry): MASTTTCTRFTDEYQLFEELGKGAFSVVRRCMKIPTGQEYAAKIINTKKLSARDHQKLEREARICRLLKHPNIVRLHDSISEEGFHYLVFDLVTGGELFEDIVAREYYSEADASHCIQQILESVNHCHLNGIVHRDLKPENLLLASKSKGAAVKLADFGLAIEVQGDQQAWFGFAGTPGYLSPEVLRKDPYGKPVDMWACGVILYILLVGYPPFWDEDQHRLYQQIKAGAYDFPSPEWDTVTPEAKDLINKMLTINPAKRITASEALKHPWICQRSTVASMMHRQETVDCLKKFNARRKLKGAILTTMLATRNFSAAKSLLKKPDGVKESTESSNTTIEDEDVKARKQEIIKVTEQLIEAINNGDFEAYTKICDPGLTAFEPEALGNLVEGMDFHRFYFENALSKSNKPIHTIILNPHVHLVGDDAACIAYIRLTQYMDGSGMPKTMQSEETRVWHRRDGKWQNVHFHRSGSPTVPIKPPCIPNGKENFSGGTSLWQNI
Sequence of Calcium/calmodulin-dependent protein kinase type II subunit gamma (Homo sapiens) (Q13555 whole entry): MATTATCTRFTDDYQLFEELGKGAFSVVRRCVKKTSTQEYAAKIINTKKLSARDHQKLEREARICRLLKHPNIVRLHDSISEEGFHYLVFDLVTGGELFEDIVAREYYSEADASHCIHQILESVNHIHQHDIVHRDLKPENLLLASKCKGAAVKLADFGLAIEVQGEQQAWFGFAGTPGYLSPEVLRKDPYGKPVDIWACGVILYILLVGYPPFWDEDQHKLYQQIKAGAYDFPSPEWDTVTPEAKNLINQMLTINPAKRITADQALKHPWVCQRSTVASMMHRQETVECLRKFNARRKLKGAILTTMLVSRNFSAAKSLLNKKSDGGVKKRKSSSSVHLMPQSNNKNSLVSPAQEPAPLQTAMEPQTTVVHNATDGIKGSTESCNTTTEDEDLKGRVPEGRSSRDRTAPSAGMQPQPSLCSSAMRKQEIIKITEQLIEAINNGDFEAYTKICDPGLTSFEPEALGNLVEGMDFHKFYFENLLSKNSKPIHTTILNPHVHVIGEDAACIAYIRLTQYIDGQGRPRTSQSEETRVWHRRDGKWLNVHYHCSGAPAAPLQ
Sequence of Dual specificity protein kinase CLK3 (Homo sapiens) (P49761 whole entry, looked up): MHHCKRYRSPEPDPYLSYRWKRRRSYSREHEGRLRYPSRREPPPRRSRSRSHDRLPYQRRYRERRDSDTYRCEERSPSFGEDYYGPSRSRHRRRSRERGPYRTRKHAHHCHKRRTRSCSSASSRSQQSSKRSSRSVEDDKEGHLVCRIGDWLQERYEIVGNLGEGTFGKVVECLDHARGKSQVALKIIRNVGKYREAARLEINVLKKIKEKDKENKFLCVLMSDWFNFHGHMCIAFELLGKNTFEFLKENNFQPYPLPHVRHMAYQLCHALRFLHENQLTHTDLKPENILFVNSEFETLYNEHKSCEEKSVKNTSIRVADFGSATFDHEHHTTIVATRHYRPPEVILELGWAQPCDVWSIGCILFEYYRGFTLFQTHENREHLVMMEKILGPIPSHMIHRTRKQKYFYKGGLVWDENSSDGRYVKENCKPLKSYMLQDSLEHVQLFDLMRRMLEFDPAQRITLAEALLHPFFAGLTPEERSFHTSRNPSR
Sequence of Calcium/calmodulin-dependent protein kinase type II subunit beta (Homo sapiens) (Q13554 whole entry): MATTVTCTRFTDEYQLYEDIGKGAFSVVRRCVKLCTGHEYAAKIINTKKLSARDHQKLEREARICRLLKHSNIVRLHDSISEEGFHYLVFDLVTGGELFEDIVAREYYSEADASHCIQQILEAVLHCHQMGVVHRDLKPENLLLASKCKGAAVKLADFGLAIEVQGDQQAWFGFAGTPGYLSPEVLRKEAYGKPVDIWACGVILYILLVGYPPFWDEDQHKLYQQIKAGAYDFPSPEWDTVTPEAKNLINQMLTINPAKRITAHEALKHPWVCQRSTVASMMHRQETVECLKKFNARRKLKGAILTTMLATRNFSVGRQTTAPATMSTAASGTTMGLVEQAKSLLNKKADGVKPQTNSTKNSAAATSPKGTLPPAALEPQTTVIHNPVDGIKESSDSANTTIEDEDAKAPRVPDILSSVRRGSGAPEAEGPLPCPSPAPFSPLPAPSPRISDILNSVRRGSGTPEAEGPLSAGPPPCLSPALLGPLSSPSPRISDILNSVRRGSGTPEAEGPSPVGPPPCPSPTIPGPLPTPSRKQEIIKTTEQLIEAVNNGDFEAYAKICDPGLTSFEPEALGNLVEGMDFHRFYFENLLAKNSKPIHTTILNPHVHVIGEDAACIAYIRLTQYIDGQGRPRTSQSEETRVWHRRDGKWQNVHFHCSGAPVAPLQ
Sequence of Tyrosine-protein kinase CSK (Homo sapiens) (P41240 2-450 limits assumed): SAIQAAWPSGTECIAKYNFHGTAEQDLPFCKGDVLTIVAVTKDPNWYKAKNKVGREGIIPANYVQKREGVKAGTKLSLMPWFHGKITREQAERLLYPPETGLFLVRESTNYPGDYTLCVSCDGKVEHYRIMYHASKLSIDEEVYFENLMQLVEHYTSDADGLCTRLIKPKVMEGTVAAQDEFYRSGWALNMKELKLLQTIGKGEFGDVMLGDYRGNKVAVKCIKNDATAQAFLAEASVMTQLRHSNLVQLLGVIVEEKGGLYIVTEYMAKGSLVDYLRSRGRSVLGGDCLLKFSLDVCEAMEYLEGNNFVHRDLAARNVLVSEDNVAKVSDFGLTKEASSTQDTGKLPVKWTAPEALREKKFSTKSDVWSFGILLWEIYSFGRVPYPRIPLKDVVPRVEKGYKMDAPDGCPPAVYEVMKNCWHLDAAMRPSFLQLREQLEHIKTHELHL
T1 sequence (P19784 whole entry, looked up): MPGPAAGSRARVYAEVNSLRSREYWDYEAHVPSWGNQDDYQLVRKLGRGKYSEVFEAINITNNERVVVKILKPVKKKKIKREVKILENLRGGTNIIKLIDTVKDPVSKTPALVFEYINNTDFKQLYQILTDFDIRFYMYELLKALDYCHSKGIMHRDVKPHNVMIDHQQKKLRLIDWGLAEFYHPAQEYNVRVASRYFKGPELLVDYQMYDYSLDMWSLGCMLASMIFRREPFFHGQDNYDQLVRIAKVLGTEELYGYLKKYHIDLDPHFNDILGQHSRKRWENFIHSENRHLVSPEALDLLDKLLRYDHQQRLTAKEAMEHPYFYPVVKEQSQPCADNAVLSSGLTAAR
T1 sequence (P67870 whole entry, looked up): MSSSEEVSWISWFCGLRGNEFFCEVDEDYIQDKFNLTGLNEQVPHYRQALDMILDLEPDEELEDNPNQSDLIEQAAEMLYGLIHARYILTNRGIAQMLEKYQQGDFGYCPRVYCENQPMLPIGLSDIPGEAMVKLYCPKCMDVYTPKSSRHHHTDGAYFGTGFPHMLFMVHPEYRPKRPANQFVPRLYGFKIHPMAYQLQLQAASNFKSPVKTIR
T1 sequence (P68400 whole entry, looked up): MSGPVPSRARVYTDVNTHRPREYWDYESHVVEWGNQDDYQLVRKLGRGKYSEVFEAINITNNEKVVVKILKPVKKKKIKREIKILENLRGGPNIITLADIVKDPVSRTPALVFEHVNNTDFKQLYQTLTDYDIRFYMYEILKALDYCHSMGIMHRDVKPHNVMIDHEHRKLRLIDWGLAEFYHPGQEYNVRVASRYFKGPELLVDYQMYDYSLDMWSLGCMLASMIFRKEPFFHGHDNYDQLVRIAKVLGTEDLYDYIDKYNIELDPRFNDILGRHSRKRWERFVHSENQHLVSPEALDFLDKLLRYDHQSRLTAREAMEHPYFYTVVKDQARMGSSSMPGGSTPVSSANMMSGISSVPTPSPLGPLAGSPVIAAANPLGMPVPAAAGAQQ
Sequence of Casein kinase II subunit alpha' (Homo sapiens) (P19784 whole entry, looked up): as the sequence (P19784 whole entry, looked up) above
Sequence of Calcium/calmodulin-dependent protein kinase type 1 (Homo sapiens) (Q14012 whole entry, looked up): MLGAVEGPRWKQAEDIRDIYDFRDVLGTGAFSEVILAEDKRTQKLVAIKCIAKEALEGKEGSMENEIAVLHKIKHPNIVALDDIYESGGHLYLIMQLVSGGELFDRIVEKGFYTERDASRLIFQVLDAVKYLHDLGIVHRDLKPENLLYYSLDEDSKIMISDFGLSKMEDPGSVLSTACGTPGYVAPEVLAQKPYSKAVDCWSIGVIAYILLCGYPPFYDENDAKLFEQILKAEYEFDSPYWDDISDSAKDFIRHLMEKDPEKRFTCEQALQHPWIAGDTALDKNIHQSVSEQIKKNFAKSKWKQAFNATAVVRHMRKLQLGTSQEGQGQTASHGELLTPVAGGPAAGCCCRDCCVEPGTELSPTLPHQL
Sequence of Dual specificity protein kinase CLK2 (Homo sapiens) (P49760 whole entry, looked up): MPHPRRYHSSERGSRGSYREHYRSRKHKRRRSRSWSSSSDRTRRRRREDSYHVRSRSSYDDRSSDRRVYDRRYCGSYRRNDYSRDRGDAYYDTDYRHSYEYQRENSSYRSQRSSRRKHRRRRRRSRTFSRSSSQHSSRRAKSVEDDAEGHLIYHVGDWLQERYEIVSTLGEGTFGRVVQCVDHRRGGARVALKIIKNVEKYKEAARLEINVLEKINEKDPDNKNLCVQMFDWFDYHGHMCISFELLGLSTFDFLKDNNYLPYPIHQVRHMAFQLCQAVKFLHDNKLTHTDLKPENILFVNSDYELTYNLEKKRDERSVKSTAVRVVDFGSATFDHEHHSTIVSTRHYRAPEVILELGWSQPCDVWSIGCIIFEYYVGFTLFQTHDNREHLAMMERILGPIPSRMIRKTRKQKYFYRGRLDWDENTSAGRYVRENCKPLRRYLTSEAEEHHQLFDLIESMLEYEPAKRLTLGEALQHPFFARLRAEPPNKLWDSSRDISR

Consider `N/C(=N\[N+](=O)[O-])N/N=C\c1ccc(-c2cccc([N+](=O)[O-])c2)o1`, for which the residual activity in [1] is 97%; in test [2], 89%; in test [3], 93%; in test [4], 86%; in test [5] it was 122%; in [6] it was 100%. Further, the residual activity in test [7] worked out at 93%; in test [8], 49%; in test [9], 92%; in test [10], 76%; in [11], 91%; in test [12] it was 53%.

Turning to `O=c1[nH]c2ccccc2n1C1CCN(Cc2ccc(-c3nc4cc5[nH]cnc5cc4nc3-c3ccccc3)cc2)CC1`, the residual activity in test [1] was 89%; in test [2] it was 101%; in test [13], 113%; in test [14] it was 95%; in test [15] it was 98%; in test [16], 76%. Besides, the residual activity is 76% in test [4]; 112% in test [5]; 89% in test [6]; 103% in [7]; -5% in [8]; 94% in test [9]. The residual activity in test [10] was found to be 6%; in [11], 104%; in [12], 16%; in test [17], 102%; in [18] it was 2%; in test [19], 130%. The residual activity in test [20] is 49%.

`COc1ccc2c(c1)/C(=C/c1cnc[nH]1)C(=O)N2`: the residual activity in test [14] was 32%; in test [15] it was 50%; in test [16], 10%; in test [8] it was 77%; in [11], 49%; in test [12] it was 10%. Moreover, the residual activity was determined as 42% in test [17] and 8% in test [18].

On to `O=C1c2ccccc2-c2nc3nnnn3nc21`, for which the residual activity in test [13] is 129%; in test [14], 77%; in test [15], 115%; in test [16] it was 107%; in test [3], 83%; in test [4] it was 119%. Also, the residual activity was found to be 123% in test [5]; 115% in test [6]; 107% in test [7]; 100% in test [8]; 105% in test [9]; 105% in test [12]. The residual activity is 104% in [17], 103% in test [18], 122% in test [19] and 113% in test [20].

Take `CCc1nc(-c2ccc(OC)cc2)[nH]c1-c1ccncc1`: the residual activity in test [13] stood at 121%; in test [14], 100%; in test [15], 101%; in test [16] it was 74%; in test [5], 123%; in [6] it was 102%. For the same compound, the residual activity in test [7] stood at 108%; in [8], 101%; in test [10] it was 76%; in [17], 110%; in test [18], 80%.

For `C[S+]([O-])c1ccc(-c2nc(-c3ccc(F)cc3)c(-c3ccncc3)[nH]2)cc1` (centres undefined), the residual activity in test [1] was found to be 100%; in test [2] it was 104%; in test [13], 122%; in test [14] it was 105%; in test [15], 114%; in test [16], 94%. The residual activity was 98% in test [3]; 98% in test [4]; 103% in [5]; 98% in [6]; 115% in test [7]; 99% in test [8]. Besides, the residual activity in [9] amounted to 114%; in test [10], 98%; in [11] it was 103%; in test [12] it was 100%; in [17], 108%; in test [18], 89%. Moreover, the residual activity was found to be 113% in test [19] and 98% in test [20].

For `COC(=O)[C@@]1(O)C[C@H]2O[C@]1(C)n1c3ccccc3c3c4c(c5c6ccccc6n2c5c31)C(=O)NC4`, the residual activity in test [1] came out at 93%; in test [2], 82%; in test [13] it was 108%; in test [14], 90%; in test [15], 1%; in [16], 4%. Moreover, the residual activity came out at 72% in [3]; 33% in test [4]; 71% in [5]; 18% in [6]; 6% in test [7]; 1% in test [8]. For the same compound, the residual activity is 0% in test [9]; -1% in [10]; 1% in test [11]; 0% in [12]; 0% in test [17]; 1% in test [18]. The figures for the residual activity in test [19] and in test [20] were 24% and 11%, respectively.

On to `CCn1cnc2c(Nc3cccc(Cl)c3)nc(N[C@@H]3CCCC[C@@H]3N)nc21`, for which the residual activity in test [1] is 91%; in test [2], 57%; in test [15], 10%; in test [16] it was 4%; in [3], 76%; in test [4], 30%. Moreover, the residual activity in test [6] amounted to 69%; in test [7], 84%; in test [8], 27%; in test [9], 93%; in test [10] it was 45%; in [11], 43%. For the same compound, the residual activity in [12] was found to be 10%; in test [17], 44%; in [18], 10%; in test [19], 77%; in [20], 17%.

Take `CN[C@@H]1C[C@H]2O[C@@](C)([C@@H]1OC)n1c3ccccc3c3c4c(c5c6ccccc6n2c5c31)C(=O)NC4`: the residual activity amounted to 81% in [1]; 85% in test [2]; 83% in [13]; 85% in [14]; 0% in [10].

As for `COc1cc(OC)c(/C=C2\C(=O)Nc3ccccc32)c(OC)c1`, the residual activity in [1] is 88%; in [2], 91%; in [13] it was 94%; in test [14], 90%; in test [3], 83%; in test [4] it was 81%. In addition, the residual activity in test [6] was determined as 99%; in test [7] it was 96%; in test [8] it was 82%; in [9] it was 102%; in test [10], 76%; in test [11] it was 105%. Further, the residual activity in test [12] is 96%; in [17] it was 107%; in test [18], 89%; in test [20], 101%.
